# Data: PubChem BioAssay (NCI)
# Several values for one entry are separate records, joined by “and”; a condition that tells them apart may be missing. Identical values can stand only once. This is part of a sample that, as a whole, favours compounds with a hit. Of some 83,000 tested, about 20% had one in any assay.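 Percent growth is the endpoint: 0 to 100 indicates growth inhibition (40 means 60% inhibition), 0 means no net growth, and negative values indicate cell death.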 Activity calls are given as the source filed them. Rule for the calls: active = growth percent below 10; inactive = the rest.
# Legend:
# Assay in all cases: NCI-60 one-dose screen, 48 h (100 = growth as untreated, 0 = no growth, -100 = all killed)
# Conditions in all cases: 10 µM unless noted
# [1] = tested on: NCI-H23 lung
# [2] = tested on: NCI-H226 lung
# [3] = tested on: NCI-H322M lung
# [4] = tested on: HOP-62 NSCLC
# [5] = tested on: NCI-H460 lung
# [6] = tested on: HOP-92 NSCLC
# [7] = tested on: NCI-H522 lung
# [8] = tested on: A549/ATCC NSCLC
# [9] = tested on: 786-0 renal
# [10] = tested on: COLO 205 colon
Compound,growth [1],growth [2],growth [3],growth [4],growth [5],growth [6],growth [7],growth [8],growth [9],growth [10]
O=C1c2cccc3cccc(c23)C(=O)N1N1C(=O)c2cccc3c(N4CCNCC4)ccc(c23)C1=O,92.2% (inactive),98.6% (inactive),88.2% (inactive),88.9% (inactive),72.4% (inactive),78.2% (inactive),93.8% (inactive),89.9% (inactive),73.7% (inactive),95.2% (inactive)
CCCCCCCCCCCCC[C@H](O)C[C@H](O)[C@H](C)N,99.2% [1.25 µM] (inactive),126% [1.25 µM] (inactive),102% [1.25 µM] (inactive),116% [1.25 µM] (inactive),103% [1.25 µM] (inactive),56.7% [1.25 µM] (inactive),119% [1.25 µM] (inactive),89.3% [1.25 µM] (inactive),85.9% [1.25 µM] (inactive),92.2% [1.25 µM] (inactive)
CCOC(=O)c1cc2c(n1Cc1cc(OC)cc(OC)c1Br)-c1nc(NC(C)=O)sc1CCC2,73.2% (inactive),71.3% (inactive),80.2% (inactive),80.4% (inactive),82.2% (inactive),46.6% (inactive),53.5% (inactive),42.8% (inactive),78% (inactive),82.2% (inactive)
CN(C)CCN1C(=O)c2c(c3c4ccccc4n4c3c3c2c2ccccc2n3C2CC(O)C(O)C4(C)O2)C1=O (configuration not stated),23.1% (inactive),18.6% (inactive),34.8% (inactive),14.2% (inactive),2.33% (active),75.9% (inactive),-5.02% (active),5.47% (active),29.3% (inactive),18.9% (inactive)
CN(C)CC1(C)Cc2ccsc2C1O (configuration not stated),106% (inactive) and 109% (inactive),105% (inactive),119% (inactive),105% (inactive) and 108% (inactive),112% (inactive) and 108% (inactive),101% (inactive) and 108% (inactive),94.5% (inactive) and 94.3% (inactive),112% (inactive) and 110% (inactive),97.2% (inactive) and 94.9% (inactive),106% (inactive) and 105% (inactive)
CC[C@@H]1NC(=O)[C@H]([C@H](O)[C@H](C)C/C=C/c2ccc(CN3C(=O)C(C)=C(C)C3=O)cc2)N(C)C(=O)[C@H](C(C)C)N(C)C(=O)[C@H](CC(C)C)N(C)C(=O)[C@H](CC(C)C)N(C)C(=O)[C@@H](C)NC(=O)[C@H](C)NC(=O)[C@H](CC(C)C)N(C)C(=O)[C@H](C(C)C)NC(=O)[C@H](CC(C)C)N(C)C(=O)CN(C)C1=O,82.6% (inactive),65% (inactive),65.7% (inactive),70.7% (inactive),80.7% (inactive),68.8% (inactive),61.9% (inactive),58.1% (inactive),97.6% (inactive),72.8% (inactive)
CC(=O)N1N=C(c2ccc(Nc3nc(Nc4ccc(F)cc4)nc(Nc4ccc(Cl)cc4)n3)cc2)CC1c1ccc(N(C)C)cc1 (configuration not stated),52.2% (inactive),42.3% (inactive),79.6% (inactive),109% (inactive) and 58.6% (inactive),44.9% (inactive),22.5% (inactive),47.8% (inactive),30.3% (inactive),113% (inactive) and 44.1% (inactive),51.2% (inactive)
O=C(CCCCCCCCC(=O)N/N=C\c1ccccc1O)N/N=C\c1ccccc1O,39.9% (inactive),-5.86% (active),19.5% (inactive),0.588% (active),-11.3% (active),41.9% (inactive),34.3% (inactive),17.1% (inactive),3.41% (active),43.1% (inactive)
O=C(CCCOc1ccc(Br)cc1)Nc1ncc(Cc2ccc(F)cc2)s1,86.5% (inactive),88.8% (inactive),78.5% (inactive),75.3% (inactive),90.4% (inactive),58% (inactive),75.1% (inactive),84.8% (inactive),86.3% (inactive),63.3% (inactive)
Cc1ccc2c(c1)C(C)Cc1c(ncnc1-n1cnc3cc(C)ccc31)N2C (configuration not stated),34% (inactive),47.4% (inactive),63.5% (inactive),27.6% (inactive),3.51% (active),10.4% (inactive),-30% (active),8.39% (active),10.7% (inactive),-51.2% (active)
O=C(N=Nc1c(O)[nH]c2ccccc12)Nc1ccccc1Cl,80.1% (inactive),87.1% (inactive),73.5% (inactive),104% (inactive),92.1% (inactive),90.3% (inactive),78.6% (inactive),107% (inactive),96.9% (inactive),105% (inactive)
CN(C)c1ccc2nc3ccc(=O)cc-3sc2c1,11.1% (inactive) and 22% (inactive),71.8% (inactive),49.7% (inactive) and 70% (inactive),35.5% (inactive) and 60.7% (inactive),19% (inactive) and 34.1% (inactive),–,-10.8% (active) and 41.5% (inactive),1.33% (active) and 35.9% (inactive),57.1% (inactive) and 43.7% (inactive),-10.2% (active) and 5.66% (active)
O=C1C=CC(=O)N1c1ccc2ccccc2c1,93.4% (inactive) and 103% (inactive),97.6% (inactive) and 111% (inactive),118% (inactive) and 103% (inactive),101% (inactive),110% (inactive) and 111% (inactive),81.8% (inactive) and 84.1% (inactive),-58.9% (active) and -24.2% (active),99% (inactive),103% (inactive) and 104% (inactive),-58.5% (active) and -42.5% (active)
CCN(C(=O)N1CCN(c2cc3c(cc2F)c(=O)c(C(=O)O)cn3C2CC2)CC1)c1nc(-c2ccccc2)cs1,6.27% (active),20.9% (inactive),13.3% (inactive),36% (inactive),5.27% (active),–,-1.7% (active),12.4% (inactive),14.3% (inactive),64.1% (inactive)
COc1cc(NC2CCCCC2O)c2nc(-c3ccc(Cl)cc3)ccc2c1 (configuration not stated),84.2% (inactive) and 98.5% (inactive),90% (inactive),88.8% (inactive) and 88.2% (inactive),109% (inactive) and 108% (inactive),41.2% (inactive) and 57.9% (inactive),–,65.7% (inactive) and 89.5% (inactive),69% (inactive) and 73.5% (inactive),42.4% (inactive) and 77.6% (inactive),93.2% (inactive) and 110% (inactive)
Cc1ccc(S(=O)(=O)Nc2cc(Sc3ccccc3)c(O)c3ccccc23)cc1,58% (inactive),96% (inactive),102% (inactive),112% (inactive),105% (inactive),18.2% (inactive),81% (inactive),90.3% (inactive),104% (inactive),108% (inactive)
COC(=O)c1nc(-c2ccc(C)cc2)oc1Sc1ccc(C)cc1,105% (inactive),104% (inactive),99.2% (inactive),94% (inactive),107% (inactive),87.9% (inactive),78.7% (inactive),97.6% (inactive),95.7% (inactive),102% (inactive)
COc1cc(/C=C/C(=O)c2ccc(NC(=O)CSc3nnc(-c4cc(-c5ccccc5)nc5ccccc45)n3-c3ccccc3)cc2)cc(OC)c1OC,86.8% (inactive),85.4% (inactive),91.7% (inactive),93.7% (inactive),90.4% (inactive),88.6% (inactive),70.7% (inactive),85.8% (inactive),94.7% (inactive),86.4% (inactive)
CN1Cn2c(ccc2C(F)(F)F)C(=O)CS1(=O)=O,108% (inactive),111% (inactive),104% (inactive),100% (inactive),110% (inactive),102% (inactive),103% (inactive),108% (inactive),96.7% (inactive),116% (inactive)
Cc1nc2sc(C(=O)Nc3cccc(Cl)c3C)c(N)c2cc1C(O)c1ccccc1 (configuration not stated),19.8% (inactive),43.5% (inactive),49.8% (inactive),33.6% (inactive),3.15% (active),30% (inactive),4.83% (active),16.2% (inactive),16.5% (inactive),-0.762% (active)
CN1C(=O)/C(=C/c2ccc(C(=O)Nc3ncc(Cc4ccccc4Cl)s3)cc2)SC1=S,94.6% (inactive),81.4% (inactive),72.2% (inactive),74.2% (inactive),79.5% (inactive),75.1% (inactive),64.2% (inactive),72.2% (inactive),87.9% (inactive),86.2% (inactive)
N=c1c2c(-c3ccccc3)c(-c3ccccc3)oc2ncn1NC(=O)c1cccnc1,93.2% (inactive),108% (inactive),98.7% (inactive),102% (inactive),105% (inactive),91% (inactive),95.1% (inactive),103% (inactive),99% (inactive),115% (inactive)
CCOC(=O)c1cnn(CC(O)CC)c1NC(=O)NCc1ccccc1C(F)(F)F (configuration not stated),92.7% (inactive),106% (inactive),94.5% (inactive),90.8% (inactive),110% (inactive),93.9% (inactive),70.3% (inactive),94.9% (inactive),96% (inactive),114% (inactive)
